Results filed as inconclusive are left out. The source made the active and inactive calls. Unless noted, the call rests on the fitted dose curve.
Key:
[1] = Nuclear factor erythroid 2-related factor 2/antioxidant responsive element (Nrf2/ARE) small molecule agonists: qHTS cell viability counter screen in human keratinocytes (AID 1919968; active means well fitted curve in the direction sought with a large enough effect in the repeat runs; an effect the other way counts as inactive or inconclusive; further: nearly all actives have a fitted effect of over 55% in size)
Procedure, shortened: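 KeratinoSens cells (HaCaT keratinocytes stably carrying an ARE-luciferase reporter) were seeded at 1,500 cells/well and rested 5 h at 37 C/5% CO2. They were then exposed to compounds in DMSO for 23 h. Viability was read by CellTiter-Fluor fluorescence after 1 h.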

[2] = Nuclear factor erythroid 2-related factor 2/antioxidant responsive element (Nrf2/ARE) small molecule agonists: luciferase reporter gene qHTS assay in human keratinocytes (AID 1919969); further: nearly all actives have a fitted effect of over 35% in size
[3] = biological target: KiSS-1 receptor (Homo sapiens) (UniProt Q969F8); experiment: Human kisspeptin (KISS1R) small molecule agonists, calcium flux assay in KISS1R-HEK293 cells (AID 1920064; active means well fitted curve in the direction sought with a large enough effect in the repeat runs; an effect the other way counts as inactive or inconclusive)
Chain of KiSS-1 receptor (Homo sapiens) (Q969F8 whole entry, looked up): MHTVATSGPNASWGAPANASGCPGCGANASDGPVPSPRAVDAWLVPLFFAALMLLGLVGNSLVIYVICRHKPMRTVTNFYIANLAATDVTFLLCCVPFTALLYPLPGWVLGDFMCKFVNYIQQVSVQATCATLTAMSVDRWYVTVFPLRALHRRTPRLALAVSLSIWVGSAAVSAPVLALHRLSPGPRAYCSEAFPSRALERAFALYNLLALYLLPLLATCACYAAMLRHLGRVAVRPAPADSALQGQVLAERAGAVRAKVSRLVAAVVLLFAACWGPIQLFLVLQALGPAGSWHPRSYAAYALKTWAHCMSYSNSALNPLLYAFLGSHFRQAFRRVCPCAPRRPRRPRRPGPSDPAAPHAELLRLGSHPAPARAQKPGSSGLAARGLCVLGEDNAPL
Procedure, shortened: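 HEK293 cells stably expressing human KISS1R were plated 18 h at 37 °C, loaded with calcium dye for 1 h at 37 °C, then given compound by pin tool. Fluorescence (Ex/Em 480/540) was read kinetically for 3 min.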

[4] = G protein-coupled receptor (GPCR) small molecule agonists, calcium flux assay: HEK293 wild type cell line counter screen (AID 1920065)
Procedure, shortened: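 Cells were plated and cultured 18 h at 37 C/5% CO2, then loaded with calcium dye for 1 h at 37 C. Compounds in DMSO were pin-transferred in agonist mode, and fluorescence (Ex/Em 480/540) was read kinetically for 3 min at 1 s intervals.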

[5] = p53 small molecule agonists, cell-based qHTS assay with human liver microsomes (AID 1963577);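 further: p53 response element beta-lactamase reporter cells with liver microsomes plus NADPH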
Procedure, shortened: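 Reporter activation was measured by LiveBLAzer fluorescence intensity in p53RE-bla cells, which had been exposed to compounds for 16 h at 37 C alongside 0.5 mg/mL human liver microsomes and 0.5 mg/mL NADPH (final concentrations).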

[6] = p53 small molecule agonists, cell-based qHTS assay with rat liver microsomes (AID 1963578)
Procedure, shortened: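 Compound in DMSO added to p53RE-bla cells 5 h post-plating; rat microsomes/NADPH 0.5 mg/mL final; 16 h, 37 C; LiveBLAzer 2 h RT.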

[7] = p53 small molecule agonists, cell-based qHTS assay with human liver microsomes: qHTS cell viability counter screen (AID 1963579); further: nearly all actives have a fitted effect of over 45% in size
Procedure, shortened: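 HLM-supplemented (0.5 mg/mL final) and NADPH-supplemented (0.5 mg/mL final) p53RE-bla cultures, 4,000 cells per well, were dosed with compounds in DMSO for 16 h at 37 C; luminescent ATP detection (CellTiter-Glo, 30 min, room temperature) quantified surviving cells.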

[8] = p53 small molecule agonists, cell-based qHTS assay with rat liver microsomes: qHTS cell viability counter screen (AID 1963580); further: nearly all actives have a fitted effect of over 45% in size
Procedure, shortened: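 HCT-116 p53RE-bla, 4,000 cells/well, 5 h pre-incubation; cpd + rat liver microsomes 0.5 mg/mL + NADPH 0.5 mg/mL (final); 16 h, 37 C; CellTiter-Glo, 30 min RT; luminescence.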

[9] = p53 small molecule agonists, cell-based qHTS assay: qHTS cell viability counter screen (AID 1963581); further: nearly all actives have a fitted effect of over 45% in size
Procedure, shortened: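 p53RE-bla HCT-116 cells were exposed to compounds for 16 h at 37 C; after the beta-lactamase FRET read in the same wells, CellTiter-Glo was added and luminescence (intracellular ATP) read after 30 min at room temperature.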

[10] = p53 small molecule agonists, cell-based qHTS assay (AID 1963582; active means well fitted activation curve with a large enough effect in the signal ratio in the repeat runs, not every such curve was filed as active; the % refers to the signal ratio)
Procedure, shortened: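 p53RE-bla beta-lactamase reporter cells rested 5 h at 37 C/5% CO2, then received compounds in DMSO by pin transfer and were incubated 16 h at 37 C. LiveBLAzer B/G FRET substrate was loaded for 2 h at room temperature before fluorescence reading.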

[11] = biological target: 5-hydroxytryptamine receptor 2A (Homo sapiens) (UniProt P28223); experiment: 5-hydroxytryptamine receptor 2A (HTR2A) small molecule antagonists, cell-based qHTS assay (AID 1963586); further: nearly all actives have a fitted effect of over 45% in size
Chain of 5-hydroxytryptamine receptor 2A (Homo sapiens) (P28223 whole entry, looked up): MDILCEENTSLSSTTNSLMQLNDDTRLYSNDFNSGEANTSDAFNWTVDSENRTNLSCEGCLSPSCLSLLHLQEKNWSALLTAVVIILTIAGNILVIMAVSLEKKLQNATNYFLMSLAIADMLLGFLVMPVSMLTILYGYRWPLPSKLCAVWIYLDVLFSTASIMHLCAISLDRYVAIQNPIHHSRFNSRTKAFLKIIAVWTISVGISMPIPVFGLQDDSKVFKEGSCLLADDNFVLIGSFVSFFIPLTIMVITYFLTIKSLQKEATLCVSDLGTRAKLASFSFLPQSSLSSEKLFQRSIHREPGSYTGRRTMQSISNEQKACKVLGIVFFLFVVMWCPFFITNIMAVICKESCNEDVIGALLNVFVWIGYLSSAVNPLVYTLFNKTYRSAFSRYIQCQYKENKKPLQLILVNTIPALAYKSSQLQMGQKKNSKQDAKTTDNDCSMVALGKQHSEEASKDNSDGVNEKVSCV
Procedure, shortened: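 Antagonist-mode intracellular calcium assay: DOI (4 nM) added after 5 min compound pre-incubation at room temperature to dye-loaded HTR2A-CHO cells. Fluorescence followed for 3 min, sampled every second.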

[12] = biological target: 5-hydroxytryptamine receptor 2A (Homo sapiens) (UniProt P28223); experiment: 5-hydroxytryptamine receptor 2A (HTR2A) small molecule agonists, cell-based qHTS assay (AID 1963587); further: nearly all actives have a fitted effect of over 30% in size
Procedure, shortened: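 Kinetic calcium-flux fluorescence (2 min, 1 sec intervals) after compound addition in agonist mode. HTR2A-CHO cells were cultured 18 h, then dye-loaded 1 h at 37 C.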

[13] = biological target: Muscarinic acetylcholine receptor M1 (Homo sapiens) (UniProt P11229); experiment: Cholinergic receptor muscarinic 1 (CHRM1) small molecule antagonists, cell-based qHTS assay (AID 1963588); further: nearly all actives have a fitted effect of over 40% in size
Chain of Muscarinic acetylcholine receptor M1 (Homo sapiens) (P11229 whole entry, looked up): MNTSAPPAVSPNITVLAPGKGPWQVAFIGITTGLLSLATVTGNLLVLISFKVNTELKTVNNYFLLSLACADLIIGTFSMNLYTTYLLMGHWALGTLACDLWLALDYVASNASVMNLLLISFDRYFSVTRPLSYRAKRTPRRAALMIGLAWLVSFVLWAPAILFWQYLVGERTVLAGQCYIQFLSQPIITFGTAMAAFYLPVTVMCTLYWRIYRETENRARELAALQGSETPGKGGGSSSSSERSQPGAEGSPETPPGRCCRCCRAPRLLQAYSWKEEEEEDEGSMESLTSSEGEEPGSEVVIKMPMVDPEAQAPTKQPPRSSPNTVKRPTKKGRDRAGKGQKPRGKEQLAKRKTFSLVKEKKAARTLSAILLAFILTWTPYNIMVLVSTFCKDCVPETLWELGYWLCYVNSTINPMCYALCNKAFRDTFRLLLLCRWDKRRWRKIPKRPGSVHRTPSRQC
Procedure, shortened: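 CHRM1-CHO calcium-flux assay, antagonist mode. Cells were seeded 18 h, dye-loaded 1 h at 37 C and given compound for 5 min at RT, then acetylcholine was added at 50nM. FDSS fluorescence was read 3 min; 15 concentrations, three runs.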

[14] = biological target: Muscarinic acetylcholine receptor M1 (Homo sapiens) (UniProt P11229); experiment: Cholinergic receptor muscarinic 1 (CHRM1) small molecule agonists, cell-based qHTS assay (AID 1963589); further: nearly all actives have a fitted effect of over 35% in size
Procedure, shortened: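 CHO cells stably expressing human CHRM1, seeded 18 h at 37 C/5% CO2, dye-loaded 1 h at 37 C, then given compound in agonist mode; intracellular calcium fluorescence read kinetically at 1 s intervals. Fifteen concentrations, three independent runs.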

[15] = cAMP Responsive Elements (CRE) small molecule agonists, cell-based qHTS assay (AID 1963590)
Procedure, shortened: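 CRE-bla HEK 293T cells in DMEM with 10% dialyzed FBS, NEAA, pyruvate and 25 mM HEPES were plated 18 h at 37 C/5% CO2, then exposed to compounds in DMSO for 3 h before LiveBLAzer B/G FRET substrate addition.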

[16] = cAMP Responsive Elements (CRE) small molecule antagonists, cell-based qHTS assay (AID 1963591; active means well fitted inhibition curve with a large enough effect in the signal ratio in the repeat runs, not every such curve was filed as active; the % refers to the signal ratio)
Procedure, shortened: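 CRE-bla HEK293T cells were plated 18 h at 37 °C/5% CO2, pinned with compound in DMSO, then stimulated with NKH477 at 0.25 uM final for 3 h. LiveBLAzer B/G FRET substrate was added and plates incubated 2 h at room temperature.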

[17] = biological target: Beta-2 adrenergic receptor (Homo sapiens) (UniProt P07550); experiment: Adrenergic beta2 receptor (ADRB2) small molecule antagonists, cell-based qHTS assay (AID 1963592); further: series mostly up to about 92 µM; nearly all actives have a fitted effect of over 50% in size
Chain of Beta-2 adrenergic receptor (Homo sapiens) (P07550 whole entry, looked up): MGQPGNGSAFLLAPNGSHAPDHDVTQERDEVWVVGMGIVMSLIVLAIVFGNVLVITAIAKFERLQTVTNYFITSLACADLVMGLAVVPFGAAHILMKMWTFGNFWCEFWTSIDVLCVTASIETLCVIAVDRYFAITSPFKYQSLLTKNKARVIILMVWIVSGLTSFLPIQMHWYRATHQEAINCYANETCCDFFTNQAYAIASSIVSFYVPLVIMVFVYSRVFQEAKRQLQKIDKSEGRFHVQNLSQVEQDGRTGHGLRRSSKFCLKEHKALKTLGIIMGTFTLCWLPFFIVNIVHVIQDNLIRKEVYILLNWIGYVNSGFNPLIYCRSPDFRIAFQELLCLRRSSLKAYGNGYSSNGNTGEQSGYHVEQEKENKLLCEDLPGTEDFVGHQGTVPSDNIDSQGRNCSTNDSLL
Procedure, shortened: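 Cells (CHO, stable ADRB2 overexpression) incubated 18-20hr at 37C; compounds added from DMSO; agonist mix (1nM isoproterenol, 100uM IBMX, 25uM Ro-20-1724) added; 0.5hr RT; d2-cAMP and anti-cAMP-cryptate added; 1hr RT; 665/615 nm read.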

[18] = biological target: D(2) dopamine receptor (Homo sapiens) (UniProt P14416); experiment: Dopamine D2 receptor (DRD2) small molecule agonists, cell-based qHTS assay (AID 1963594); further: nearly all actives have a fitted effect of over 35% in size
Chain of D(2) dopamine receptor (Homo sapiens) (P14416 whole entry, looked up): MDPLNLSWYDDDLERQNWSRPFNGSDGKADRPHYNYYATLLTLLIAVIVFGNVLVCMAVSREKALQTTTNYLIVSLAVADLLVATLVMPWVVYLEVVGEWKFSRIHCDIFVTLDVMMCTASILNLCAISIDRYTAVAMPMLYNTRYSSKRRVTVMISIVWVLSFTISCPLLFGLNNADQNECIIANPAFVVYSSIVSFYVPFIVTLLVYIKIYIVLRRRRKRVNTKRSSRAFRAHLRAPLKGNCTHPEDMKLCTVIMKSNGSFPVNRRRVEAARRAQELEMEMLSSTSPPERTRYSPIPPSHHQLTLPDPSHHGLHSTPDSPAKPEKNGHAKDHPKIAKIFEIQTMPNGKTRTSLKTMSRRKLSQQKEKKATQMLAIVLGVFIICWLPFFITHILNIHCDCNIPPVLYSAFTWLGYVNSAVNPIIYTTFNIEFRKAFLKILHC
Procedure, shortened: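 cAMP accumulation in DRD2-HEK293 cells measured by HTRF after 1 h detection; compounds added 10 min before NKH477 (200nM […]) forskolin-analogue stimulation, 30 min at room temperature, with Ro20-1724 present at 0.1 mM final.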

[19] = biological target: D(2) dopamine receptor (Homo sapiens) (UniProt P14416); experiment: Dopamine D2 receptor (DRD2) small molecule antagonists, cell-based qHTS assay (AID 1963595; active means well fitted inhibition curve with a large enough effect in the signal ratio in the repeat runs, with a control signal flat; the % refers to the signal ratio)
Procedure, shortened: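 Antagonist mode in DRD2-HEK293 cells: after compound addition with 0.1 mM Ro20-1724, cells received quinpirole (12 nM) and NKH477 (200 nM) for 30 min at room temperature; HTRF cAMP read after 1 h detection.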

[20] = biological target: Beta-2 adrenergic receptor (Homo sapiens) (UniProt P07550); experiment: Adrenergic beta2 receptor (ADRB2) small molecule agonists, cell-based qHTS assay (AID 1963593);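 further: CHO cells stably overexpressing human ADRB2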
Procedure, shortened: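 CHO cells stably over-expressing ADRB2 were plated overnight at 37C, then dosed with compounds plus a stimulation mix containing 100uM IBMX and 25uM Ro-20-1724 for 0.5hr at room temperature. cAMP was measured by HTRF competition, 1hr.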
On the % scale 0 is the no-effect control and ±100 the full control effect.

CCCc1ccc(O)c(OC)c1
inactive: Potency [1] | Potency [2] | outcome [3] | outcome [4] | Potency [5] | Potency [6] | Potency [7] | Potency [8] | Potency [9] | Potency [10] | Potency [11] | Potency [12] | Potency [13] | Potency [14] | Potency [15] | Potency [16] | Potency [17] | Potency [18] | Potency [19]

FC(F)OC(Cl)C(F)(F)F (stereo unspecified)
inactive: Potency [1] | Potency [2] | outcome [3] | outcome [4] | Potency [5] | Potency [6] | Potency [7] | Potency [8] | Potency [9] | Potency [10] | Potency [11] | Potency [12] | Potency [13] | Potency [14] | Potency [15] | Potency [18] | Potency [19]

O=C1C(CCS(=O)c2ccccc2)C(=O)N(c2ccccc2)N1c1ccccc1 (stereo unspecified)
inactive: Potency [1] | Potency [2] | outcome [3] | outcome [4] | Potency [5] | Potency [6] | Potency [7] | Potency [8] | Potency [9] | Potency [10] | Potency [15] | Potency [16] | Potency [17] | Potency [19]

CC(N)C(=O)OC(C)(C)Cc1ccc(Cl)cc1 (stereo unspecified)
inactive: Potency [1] | Potency [2] | outcome [3] | outcome [4] | Potency [5] | Potency [6] | Potency [7] | Potency [8] | Potency [9] | Potency [10] | Potency [11] | Potency [13] | Potency [14] | Potency [15] | Potency [16] | Potency [17] | Potency [19]

NCC[C@H](O)C(=O)N[C@@H]1C[C@H](N)[C@@H](O[C@H]2O[C@H](CN)[C@@H](O)[C@H](O)[C@H]2O)[C@H](O)[C@H]1O[C@H]1O[C@H](CO)[C@@H](O)[C@H](N)[C@H]1O
inactive: activity change, negative = cytotoxicity [1] -17.6% [at 0.349 µM] | activity, positive = activation [2] 1.57% [at 0.349 µM] | activation [3] 0.177% [at 0.29 µM] | activation [4] 0.401% [at 0.217 µM] | activation [5] 0.0378% [at 0.249 µM] | activation [6] -0.443% [at 0.249 µM] | activity change, negative = cytotoxicity [7] 4.34% [at 0.249 µM] | activity change, negative = cytotoxicity [8] 1.45% [at 0.249 µM] | activity change, negative = cytotoxicity [9] -9.5% [at 0.249 µM] | activation [10] 0.378% [at 0.249 µM] | activation [15] -1.43% [at 0.349 µM] | activity change, negative = inhibition [16] -1.04% [at 0.349 µM] | activity change, negative = inhibition [17] 4.47% [at 0.349 µM] | activation [20] 21.1% [at 0.349 µM] | activation [18] -17.8% [at 0.349 µM] | activity change, negative = inhibition [19] -0.368% [at 0.348 µM]

CC(=O)OCC(=O)[C@@]1(O)CCC2C3CCC4=CC(=O)CC[C@]4(C)C3[C@@H](O)C[C@@]21C (stereo partly specified)
inactive: Potency [1] | Potency [2] | outcome [3] | outcome [4] | Potency [5] | Potency [6] | Potency [7] | Potency [8] | Potency [9] | Potency [10] | Potency [11] | Potency [12] | Potency [13] | Potency [15] | Potency [17] | Potency [20] | Potency [18] | Potency [19]

COc1c(N2CCNC(C)C2)c(F)cc2c(=O)c(C(=O)O)cn(C3CC3)c12 (stereo unspecified)
inactive: Potency [1] | Potency [2] | outcome [3] | outcome [4] | Potency [5] | Potency [6] | Potency [7] | Potency [8] | Potency [9] | Potency [10] | Potency [15] | Potency [16] | Potency [17] | Potency [18]

Nc1c2c(nc3ccccc13)CCCC2O (stereo unspecified)
inactive: Potency [1] | Potency [2] | outcome [3] | outcome [4] | Potency [5] | Potency [6] | Potency [7] | Potency [8] | Potency [9] | Potency [10] | Potency [12] | Potency [14] | Potency [16] | Potency [17] | Potency [18] | Potency [19]

From PubChem BioAssay (Tox21)
